Shown are actives, neighbours in structure and some others; about 1.1% of the full set was active somewhere.
NR2F2 inh – inhibitors of human COUP-TFII (NR2F2); P24468; HEK293T NGFI-A luciferase reporter, luminescence; inhibition, % at 8.6 µM; actives 0.7% (n = 370,000);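 active = inhibition above a per-plate cutoff, mean inhibition of test wells between control levels plus 3 SD, cut at about 38% in these data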;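 note: cells cotransfected with COUP-TFII expression vector driving the NGFI-A reporter; 0% = median of COUP-TF2 test wells and 100% = reporter-only cells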
LRH-1 inv ag – inverse agonists of human LRH-1 (NR5A2). O00482. HEK293T StAR-luciferase reporter, LRH-1 transfected, 24 h. inhibition, % at 3.6 µM. actives 0.13% (n = 360,000). AID 602396;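 active = inhibition above the mean inhibition of all tested compounds plus 3 SD, cut at about 73% in these data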;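 note: 0% = DMSO wells and 100% = reporter-only cells lacking LRH-1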
NCOA3 inh – inhibits human SRC3 coactivator. HEK293 GAL4-SRC3 luciferase reporter, luminescence. actives 0.17% (n = 360,000). inhibition, % at 3.6 µM. Q9Y6Q9;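 active = inhibition above a per-campaign cutoff, the mean of all compounds plus 3 SD, cut at about 60% in these data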;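 note: 0% = DMSO-treated cells and 100% = gossypol-treated cells at 36 µM; higher means less SRC3-driven luciferase light from the GAL4 reporter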
Target sequence (Q9Y6Q9 whole entry, looked up, the tested form may be a part): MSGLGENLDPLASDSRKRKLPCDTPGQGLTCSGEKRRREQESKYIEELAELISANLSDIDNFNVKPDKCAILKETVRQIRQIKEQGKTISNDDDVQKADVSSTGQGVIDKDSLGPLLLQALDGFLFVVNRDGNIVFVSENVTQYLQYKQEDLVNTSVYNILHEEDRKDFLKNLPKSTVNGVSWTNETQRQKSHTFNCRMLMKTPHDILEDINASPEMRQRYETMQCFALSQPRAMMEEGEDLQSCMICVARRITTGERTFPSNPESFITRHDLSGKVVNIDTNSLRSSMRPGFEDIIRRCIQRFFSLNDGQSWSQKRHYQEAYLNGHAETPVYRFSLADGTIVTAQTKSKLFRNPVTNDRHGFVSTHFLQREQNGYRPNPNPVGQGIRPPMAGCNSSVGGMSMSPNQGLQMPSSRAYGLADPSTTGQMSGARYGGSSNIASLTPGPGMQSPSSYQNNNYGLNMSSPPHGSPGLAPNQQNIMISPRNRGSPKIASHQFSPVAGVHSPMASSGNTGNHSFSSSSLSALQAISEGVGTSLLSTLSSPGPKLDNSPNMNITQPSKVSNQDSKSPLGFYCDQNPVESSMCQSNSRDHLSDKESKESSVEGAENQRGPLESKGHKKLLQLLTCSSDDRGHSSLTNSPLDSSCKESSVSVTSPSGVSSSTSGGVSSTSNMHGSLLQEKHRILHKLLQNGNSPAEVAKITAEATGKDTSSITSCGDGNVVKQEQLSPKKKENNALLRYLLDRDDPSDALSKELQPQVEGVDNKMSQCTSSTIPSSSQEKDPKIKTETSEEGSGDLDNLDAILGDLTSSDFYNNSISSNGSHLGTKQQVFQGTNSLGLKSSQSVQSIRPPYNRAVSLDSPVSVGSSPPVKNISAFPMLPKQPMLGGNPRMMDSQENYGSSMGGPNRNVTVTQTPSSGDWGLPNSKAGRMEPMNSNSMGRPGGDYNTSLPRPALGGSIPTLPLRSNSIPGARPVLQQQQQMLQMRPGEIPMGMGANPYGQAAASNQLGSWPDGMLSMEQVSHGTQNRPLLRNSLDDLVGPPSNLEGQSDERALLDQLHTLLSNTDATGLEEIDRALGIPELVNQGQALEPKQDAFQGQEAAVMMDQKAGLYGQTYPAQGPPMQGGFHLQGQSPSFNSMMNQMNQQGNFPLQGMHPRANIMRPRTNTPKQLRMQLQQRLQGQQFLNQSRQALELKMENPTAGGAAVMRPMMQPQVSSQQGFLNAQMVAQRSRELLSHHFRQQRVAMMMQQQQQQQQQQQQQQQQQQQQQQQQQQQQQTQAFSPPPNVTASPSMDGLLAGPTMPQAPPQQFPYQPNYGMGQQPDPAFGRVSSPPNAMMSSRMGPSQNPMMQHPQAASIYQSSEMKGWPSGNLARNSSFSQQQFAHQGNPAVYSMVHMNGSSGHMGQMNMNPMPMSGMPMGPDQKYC
NCOA2 inhibitor – human SRC2 (NCOA2) inhibition; actives 0.17% (n = 370,000); Q15596; inhibition, % at 9 µM; HEK293 GAL4-SRC2 luciferase reporter, luminescence; AID 651957;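 active = inhibition above the mean inhibition of all tested compounds plus 3 SD, set per campaign, cut at about 52% in these data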;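 note: 0% = DMSO treated cells and 100% = cells given Gossypol at 36 µM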
GalR3 antag – antagonists of human GalR3; HEK293 GalR3-CNG cAMP membrane potential fluorescence; galR3 body fused to GalR1 C-terminus; inhibition, % at 3 µM; actives 0.44% (n = 360,000); AID 651719;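 active = inhibition above the screen-wide average plus 3 SD, cut at about 13% in these data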;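 note: forskolin and galanin both at EC90 stimulate the cells; cAMP rise reported by CNG channel membrane potential dye signal; 0% = forskolin plus galanin with DMSO and 100% = forskolin alone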
NCOA1 inh – inhibitors of human steroid receptor coactivator 1 (SRC1). Q15788. HEK293 GAL4-SRC1 luciferase reporter, luminescence. inhibition, % at 3.6 µM. actives 0.12% (n = 360,000);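 active = inhibition above the campaign mean plus 3 SD, with each screening campaign given its own cutoff, cut at about 60% in these data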;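 note: 0% = DMSO treated cells and 100% = gossypol at 36 µM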
Gal4-VP16 ctr – VP16 inhibition counter-screen for COUP-TFII. shares compounds with NR2F2 inh. inhibition, % at 8.5 µM. actives 25% (n = 2,500). HEK293 Gal4-VP16 luciferase reporter, luminescence; in the data active = inhibition above about 13%
COUP-TFII conf – COUP-TFII (NR2F2) inhibition, confirmation assay; shares compounds with NR2F2 inh; HEK293 NGFI-A luciferase reporter, luminescence; inhibition, % at 8.5 µM; actives 45% (n = 2,500);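 active = mean inhibition over three repeats above a set limit taken from the earlier primary screen, cut at about 38% in these data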;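 note: 100% = cells given the luciferase reporter alone without the COUP-TF2 vector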
* marks the source's active call; other numbers are inactive results; · = not tested or not shown.

SMILES | NR2F2 inh | LRH-1 inv ag | NCOA3 inh | NCOA2 inhibitor | GalR3 antag | NCOA1 inh | Gal4-VP16 ctr | COUP-TFII conf
CC1(C(=O)Nc2ccc3c(c2)OCO3)CCN1C(=O)Cc1ccc(-c2ccccc2)cc1 (stereo not drawn) | 43* | 30 | -3 | 8 | -9 | 15 | 0 | 33
C[C@@H]1[C@H](O)[C@@H](C)/C=C/C=C/C=C/C=C/C=C/C=C/C=C/[C@H](OC2O[C@H](C)[C@@H](O)[C@H](N)[C@@H]2O)C[C@@H]2O[C@](O)(C[C@@H](O)C[C@@H](O)[C@H](O)CC[C@@H](O)C[C@@H](O)CC(=O)O[C@H]1C)C[C@H](O)[C@H]2C(=O)O (stereo partly drawn) | 10 | · | · | 4 | · | · | · | ·
O=C1c2ccccc2-n2c1nc1ccccc1c2=O | 24 | 47 | 25 | -27 | -7 | -15 | · | ·
CCN(CC)CC(C)(C)COC(=O)c1oc2ccccc2c1C | -7 | 5 | 7 | 22 | -7 | 5 | · | ·
O=S1(=O)c2c(NCc3ccco3)cccc2Oc2ccccc2CN1Cc1cn(Cc2cccc(F)c2)nn1 | 8 | · | · | 13 | · | · | · | ·
Cc1ccc(NC(=O)COc2ccccc2C(N)=O)cc1S(=O)(=O)N1CCCCCC1 | 60* | 23 | 13 | 41 | 2 | 12 | -7 | 46*
CCc1ccc(/C=C2\SC(=S)N(CCCC(=O)NCCCN3CCOCC3)C2=O)cc1 | 84* | 36 | 45 | 89* | -7 | 49 | 68* | 59*
Cc1ccc(NC(=O)c2cc(-c3cc(Cl)ccc3C)n[nH]2)cc1NS(C)(=O)=O | 50* | 30 | 5 | 7 | 9 | 22 | -6 | 41*
Cc1cc(-c2ccc(C(C)C)c(S(=O)(=O)N3CCOc4ccccc43)c2)on1 | 9 | 4 | 5 | -7 | -3 | -6 | · | ·
Cc1nc(Cc2nnc(SCC(=O)N3c4ccccc4NC(=O)C3(C)C)o2)cs1 | 4 | 0 | 5 | -5 | -7 | -5 | · | ·
CCCCn1c(N)c(N(CC(C)C)C(=O)c2ccc(OC)c(S(=O)(=O)N3CCOCC3)c2)c(=O)[nH]c1=O | -22 | 9 | 5 | -9 | -3 | -5 | · | ·
Cc1ccc(-n2nc3c(=O)n(C(C)C(=O)NCc4ccco4)nc(C)c3c2C)cc1 (stereo not drawn) | 1 | -13 | 0 | -2 | 3 | -72 | · | ·
O=S(=O)(c1ccc2c(c1)OCCO2)N1CCN(S(=O)(=O)c2c(F)cccc2F)CC1 | -7 | · | · | · | · | · | · | ·
O=C1NCCN1CCN1CCC(c2cn(-c3ccc(F)cc3)c3ccc(Cl)cc23)CC1 | 43* | · | · | 2 | · | · | -2 | 8
O=C(CSc1ncnc2ccccc12)NCCc1ccccc1 | 4 | 15 | 7 | 5 | 0 | -25 | · | ·
Cc1ccc(/C=C2/CNC/C(=C/c3ccc(C)cc3)C2=O)cc1 | 47* | 80* | 12 | -54 | -1 | 36 | 54* | 50*
Cc1nnsc1C(=O)NC1CCCc2c1cnn2-c1cc(F)cc(F)c1 (stereo not drawn) | 5 | 0 | 5 | -7 | -3 | 5 | · | ·
COCCC(=O)N1CCc2ccc(NC(=O)c3ccc(C(F)(F)F)cc3)cc2C1 | 38* | 7 | 6 | -11 | -2 | 13 | -20 | 0
Nc1ccc(-c2nc3ccc(C(=O)O)cc3s2)cc1 | 42* | -7 | 33 | 34 | 2 | 9 | -96 | -24
CN(Cc1ccccc1)C(=O)c1ccc(NC(=O)Cc2ccc(NC(=O)C3CCN(C(=O)CCc4ccccc4)CC3)cc2)cc1 | 7 | 14 | 14 | 5 | -6 | 8 | · | ·
COc1cc(CCN=Cc2cccc(OC)c2O)c([N+](=O)[O-])cc1OC | -1 | · | · | -14 | -2 | · | · | ·
COC(=O)[C@]12C[C@H](CC(=O)N3CCN(C(=O)c4ccco4)CC3)C(=O)N(CCc3ccc(OC)c(OC)c3)C1=C[C@H](C(C)(C)C)O[C@@H]2C | 3 | · | · | -22 | · | · | · | ·
Cc1cc(=O)[nH]c(SCC(=O)/C=C2\N(C)c3ccccc3C2(C)C)n1 | 42* | 3 | 17 | 27 | -13 | 1 | 6 | 9
c1ccc(C(Cc2nc(-c3ccncc3)no2)c2ccccc2)cc1 | 56* | 40 | 23 | 23 | 10 | -31 | 4 | 41*
O=C1c2cccn2CC2Cc3ccccc3N12 (stereo not drawn) | -46 | · | · | · | · | · | · | ·
SMILES | NR2F2 inh | LRH-1 inv ag | NCOA3 inh | NCOA2 inhibitor | GalR3 antag | NCOA1 inh | Gal4-VP16 ctr | COUP-TFII conf
COC(=O)C1=C(C)N(C)C(=NCc2ccccc2C(F)(F)F)NC1c1ccc(Cl)cc1 (stereo not drawn) | -15 | · | · | -2 | -4 | · | · | ·
Cc1sc(NC(=O)c2ccco2)c(C(c2cccnc2)N2CCC(C)CC2)c1C (stereo not drawn) | 51* | 29 | 27 | 10 | -4 | 31 | 2 | 49*
COc1ccc(-c2csc3ncnc(NCCCO)c23)cc1 | 44* | 24 | 59 | 20 | -3 | 67* | 14* | 24
Cc1c(C(C)NC(=O)c2cc(COc3cccc4cnccc34)on2)cnn1C (stereo not drawn) | 56* | 34 | 47 | 44 | 0 | 29 | 5 | 42*
OC(c1ccc(-c2ccccc2)cc1)c1ncc(-c2ccccc2)[nH]1 (stereo not drawn) | 57* | 5 | 9 | -13 | -6 | 9 | -10 | -15
O=C(Nc1ccc(Oc2ccccc2)cc1)c1csc([C@@H]2O[C@H](CO)[C@@H](O)[C@H]2O)n1 | 66* | 37 | -15 | 28 | 4 | 33 | 7 | 51*
CCN(c1ccc(OC)cc1)c1ncnc2nc[nH]c12 | 38* | 22 | 49 | 49 | 4 | 66* | 3 | 17
CC(C)(C)c1ccc(S(=O)(=O)N2CCCC(C(=O)N3CCN(Cc4ccccc4)CC3)C2)cc1 (stereo not drawn) | 45* | · | · | 12 | · | · | 5 | 29
CCCCOc1ccc(C(=O)NC2CCCCN(CCC)C2=O)cc1 (stereo not drawn) | 3 | · | · | -7 | -6 | · | · | ·
CC(C)CC(=O)/C(=C/c1ccc(N(C)C)cc1)n1cncn1 | 12 | 10 | 5 | 6 | -9 | 11 | · | ·
Cc1ccc(CNC(=O)c2cc3c(C)nc4ccccc4c3o2)cc1 | 48* | 33 | 9 | 14 | · | 0 | 3 | 25
CC(=O)NCCCc1nc2ccccc2n1Cc1cc(C)ccc1C | -4 | 0 | 5 | -13 | -4 | -9 | · | ·
COc1cccc(-c2nc(NCc3cccnc3)c3ccccc3n2)c1O | 9 | 3 | -50 | -26 | -8 | -24 | · | ·
COc1ccc(OC)c(/C=C/c2ccc3cccc(O)c3n2)c1 | 2 | 1 | -3 | -26 | -9 | -5 | · | ·

Assay outcomes as filed in PubChem BioAssay.
